Source: PubChem (National Center for Advancing Translational Sciences (NCATS))
NPSR antag = antagonists of human neuropeptide S receptor cAMP signaling. 1% of 220,000 active. CHO-NPSR cells, cAMP TR-FRET, antagonist mode. Q6W5P4. Potency, µM (highest dose often 38.3 µM), without a hit: top-dose activity change, negative = inhibition, hits mostly inhibitors; also: potency is read from the fitted curve at half-maximal effect; nearly all actives have a fitted effect of over 50% in size
Target sequence (Q6W5P4 whole entry, looked up): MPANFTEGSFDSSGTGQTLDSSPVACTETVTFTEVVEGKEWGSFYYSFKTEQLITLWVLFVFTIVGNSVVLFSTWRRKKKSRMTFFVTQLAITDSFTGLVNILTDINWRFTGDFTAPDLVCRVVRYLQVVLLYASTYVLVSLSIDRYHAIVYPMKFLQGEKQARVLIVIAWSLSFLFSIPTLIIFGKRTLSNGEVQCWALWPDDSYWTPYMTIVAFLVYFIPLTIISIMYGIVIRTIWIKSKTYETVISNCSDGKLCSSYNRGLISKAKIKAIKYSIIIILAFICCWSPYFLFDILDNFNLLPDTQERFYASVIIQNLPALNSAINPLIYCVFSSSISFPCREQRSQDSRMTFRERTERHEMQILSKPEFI
RGS12 GoLoco inh = RGS12 GoLoco-Gai1 interaction inhibition; P63096; Gai1:RGS12 GoLoco peptide FP, rhodamine, 10 min; Potency, µM (series often up to 61.6 µM), for inactives: at the highest dose activity, negative = inhibition, hits mostly inhibitors; 0.44% of 230,000 active; active = well fitted inhibition curve with a large enough effect, not every such curve was filed as active; inactive = no such curve, though single readings can be large or run the other way; also: potency is read from the fitted curve at half-maximal effect; nearly all actives have a fitted effect of over 30% in size
FBPA coupling cs = counter-screen for Giardia aldolase inhibitors: coupling enzyme system. coupling enzyme system counterscreen, AmpLite Red fluorescence. activity change, negative = inhibition, % at 58.2 µM, hits read low. 0.67% of 290,000 active; in the data active = activity change below about -30%
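Counterscreen lacking aldolase: glyceraldehyde-3-phosphate coupling-enzyme reagent preincubated 10 min at RT with compound (at 57.5 uM final), then substrate/coupling system with AmpLite Red added; fluorescence read at 525/598 nm after 20 min RT.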
ALDH1A1 block = ALDH1A1 (human) enzyme inhibition; P00352; Purified ALDH1A1, NADH fluorescence, propionaldehyde substrate; Potency, µM (titrated, usually from 75.3 µM), for inactives: top-dose activity, negative = inhibition, hits mostly inhibitors; 7.3% of 220,000 active; AID 1030; active = well fitted inhibition curve with a large enough effect, not every such curve was filed as active; inconclusive = small, poorly fitted or top-dose-only effect, or another doubt; inactive = no such curve, though single readings can be large or run the other way;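 also: potency is read from the fitted curve at half-maximal effect; plate controls were no enzyme wells and a reference inhibitor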
JMJD2E inh = blocks human JMJD2E demethylase activity; B2RXH2; JMJD2E catalytic domain, FDH-coupled NADH fluorescence (FDH is formaldehyde dehydrogenase); Potency, µM (titrated, usually from 57.1 µM), inactives show at the top dose activity change, negative = inhibition, most hits filed as inhibitors; 1.6% of 230,000 active; AID 2147; active = well fitted inhibition curve with a large enough effect, not every such curve was filed as active; inconclusive = small, poorly fitted or top-dose-only effect, or another doubt; inactive = no such curve, though single readings can be large or run the other way;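 also: potency is read from the fitted curve at half-maximal effect; 0% = wells with enzyme and -100% = buffer wells without enzyme; nearly all actives have a fitted effect of over 50% in size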
Target sequence (B2RXH2 1-337 limits assumed): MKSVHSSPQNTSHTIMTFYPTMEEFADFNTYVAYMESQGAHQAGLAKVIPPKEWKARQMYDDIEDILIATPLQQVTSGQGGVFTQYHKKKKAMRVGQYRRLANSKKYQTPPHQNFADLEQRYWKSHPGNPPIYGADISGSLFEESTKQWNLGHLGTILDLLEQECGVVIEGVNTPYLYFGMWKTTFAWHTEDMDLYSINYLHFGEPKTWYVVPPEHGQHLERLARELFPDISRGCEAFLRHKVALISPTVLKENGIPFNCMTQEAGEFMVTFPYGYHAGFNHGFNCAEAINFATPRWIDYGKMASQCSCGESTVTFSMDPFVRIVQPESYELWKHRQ
Sfp inh = Sfp phosphopantetheinyl transferase inhibition | Biochemical Sfp PPTase activity, qHTS | Potency, µM, for inactives: largest response in the series, negative = inhibition, usual class: inhibitors | 3.5% of 310,000 active;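 also: the enzyme is Sfp with the accession as filed and its product quenches rhodamine fluorescence; potency is read from the fitted curve at half-maximal effect; 0% = enzyme reaction without inhibitor and -100% = no enzyme wells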
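Step 1, compound plus 15 nM Sfp-PPTase, 15 min, room temperature. Step 2, add rhodamine-CoA (5 uM) and BHQ-2-YbbR (12.5 uM). Step 3, read 525/598 nm fluorescence at 0 and 30 min.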
* marks the source's active call; other numbers are inactive results; ? = inconclusive; · = no result shown; ! = not confirmed by another sample; [ ] = another dose, or the depositor's remark. A selection: hits, their analogues and other compounds. The true share with any hit is near 8.5%. Unless noted, calls follow the shape of the dose curve; as a rule, active = well fitted curve in the direction sought with a large enough effect; inconclusive = small, poorly fitted or top-dose-only effect, or another doubt; inactive = no such curve, though single readings can be large; an effect the other way counts as inactive or inconclusive. Unless noted, % is scaled to controls: 0 for no effect and ±100 for the full control effect.

SMILES	NPSR antag	RGS12 GoLoco inh	FBPA coupling cs	ALDH1A1 block	JMJD2E inh	Sfp inh
CC(C)N(CC#CC(O)(c1ccccc1)c1ccccc1)CCO	4%	5%	0	-8%	0%	3%
CC(C)CC(=O)NC1(C(F)(F)F)C(=O)N(CC(C)C)C2=C1C(=O)CC(C)(C)C2 (configuration not stated)	9%	9%	3	7%	15%	13%
CCN(CC)CC(=O)Nc1sc(C)cc1C(=O)c1ccccc1	·	·	0	·	·	6%
Cc1nnc(NC(=O)C2C3C=CC(O3)C2C(=O)O)s1 (configuration not stated)	-5%[46.1 µM]	-16%	-1	28µM*	?	-27%
COC(=O)CCc1c(C)[nH]c(=S)[nH]c1=O	2%[7.67 µM]	0%	-1	-11%	-5%	89µM*
Cc1ccc(S(=O)(=O)Nc2ccc(Br)cc2/C=N/n2cnnc2)cc1	-26%[46.1 µM]	-5%	3	28µM*	-3%	4%
C=CCc1c(C)nc(C)nc1N/N=C/c1ccccc1O	-1%[46.1 µM]	6%	-27	6%	3.2µM*	-25%
C=CCNC(=O)c1ccccc1NC(=O)c1ccccc1SC	10%	-8%	3	?	-5%	20µM*
Cc1ccc(C(=O)CNc2ccc(Cl)cc2)cc1	11%	-6%	1	10µM*	-1%	-3%
O=C(NC(=S)Nc1ccccc1)c1csnn1	-5%[46.1 µM]	13%	1	7.9µM*	-19%	50µM*
O=[N+]([O-])c1cc2c(cc1CN1CCN(CCOCCO)CC1)OCO2	·	·	-4	·	·	79µM*
Cn1cnnc1Sc1nc2ccccc2nc1NS(=O)(=O)c1ccccc1	17%[46.1 µM]	9%	-8	6%	?	1%
COc1ccc(Cl)cc1NS(=O)(=O)c1cccc(C(=O)NCC2(N(C)C)CCCCC2)c1	·	·	·	·	·	-1%
COCc1c(Br)c(C)nc2sc3c(=O)[nH]nnc3c12	·	·	-2	·	·	-28%
CCN(CC#CCC1(O)c2ccccc2-c2ccccc21)CCO	1%[46.1 µM]	-10%	3	-5%	-1%	89µM*
COC(=O)c1cc(=O)nc2scc(C)n12	6%	-4%	7	22µM*	-2%	6%
O=C(CSc1ccc(-c2ccco2)nn1)Nc1ccc(F)cc1	·	·	·	·	·	28µM*
CC1(C)CC(=O)C(C=Nc2cc(C(=O)c3ccccc3)ccc2N)=C(O)C1	10%	7%	-12	11µM*	-3%	-13%
CCC1(C)CC2(CCCN(CCC(=O)c3ccccc3)C2)CCO1 (configuration not stated)	18%	1%	2	0.71µM*	5%	5%
O=C(C[n+]1ccc(/C=N/O)cc1)N1CCCCC1	14%	0%	-2	·	5%	21%
Cc1ccc(-c2noc(CCC(=O)N(C)c3ccccc3C)n2)cc1	-27%[46.1 µM]	-13%	1	-4%	-11%	50µM*
COc1ccc(C2CC(c3ccccc3)Oc3ccc(C(C)(C)C)cc32)cc1 (configuration not stated)	·	·	-2	·	·	-10%
Nc1ccc(N=Nc2ccc(-c3ccc(O)cc3)cc2)c2ccc(S(=O)(=O)O)cc12	·	6%[14.2 µM]	·	1%[13.5 µM]	·	·
O=C(/C=C/c1ccco1)Nc1sc2c(c1C(=O)O)CCC2	-13%[46.1 µM]	-19%	-14	4%	-7%	50µM*
COC(=O)c1ccc(NC(=S)Nc2ccc(O)cc2)cc1	8%	-2%	4	?	1%	?
SMILES	NPSR antag	RGS12 GoLoco inh	FBPA coupling cs	ALDH1A1 block	JMJD2E inh	Sfp inh
C[n+]1cccc(C2C(C#N)=C(N)Oc3c2ccc2ccccc32)c1 (configuration not stated)	-14%	77%	1	·	?	-14%
CCCN1C/C(=C/c2cccc([N+](=O)[O-])c2)C(=O)/C(=C/c2cccc([N+](=O)[O-])c2)C1	-27%[46.1 µM]	-5%	2	20µM*	-1%	12%
CSc1nc(-c2cccs2)c(C#N)c(=O)[nH]1	?	20%	11	?	?	0%
NNC(=S)Nc1ccc(S(=O)(=O)N2CCCCC2)cc1	-5%	-16%	-2	·	?	-7%
OC[C@@H]1O[C@H](OC2[C@@H](O)[C@@H](O)[C@@H](O)O[C@@H]2CO)[C@H](O)[C@@H](O)[C@@H]1OC1O[C@H](CO)[C@@H](O)[C@H](O)[C@@H]1O (some centres not stated)	·	·	0	·	·	-6%
COc1cnn(-c2ccc(C)cc2)c(=O)c1Br	-2%	89%	2	-15%	1%	10%
CCOC(=O)CSc1ccc(C(=O)Nc2ccc(OC)cc2)cn1	-15%	9%	-4	7%	-2%	28%
COC(=O)C1=CN(Cc2ccccc2)C=C(C(=O)OC)C1c1cc(F)ccc1F	·	·	0	·	·	-2%
COC(=O)C1=C(C(=O)OC)[C@@H]2N(C)c3ccccc3[C@@]23C[C@@H](CO)N(C(=O)NCCBr)C3=N1	9%	10%	2	·	4%	20%
C=CCn1c(N)c(C(=O)NCC2CCCO2)c2nc3ccccc3nc21 (configuration not stated)	13%[46.1 µM]	·	-56*	2%	-16%	?
O=C1CC(c2ccccc2)CC(O)=C1C=NCCN1CCN(Cc2ccccc2)CC1 (configuration not stated)	-4%	9%	0	-12%	2%	4%
CCc1c2c(nc3ccc(OC)cc13)COC2	·	-9%	-12	?	?	15%
Cc1cccc(OCC(=O)NN2C(=O)C3C4C=CC(O4)C3C2=O)c1 (configuration not stated)	8%	-32%	-1	3.2µM*	-1%	40µM*
Cc1cccc(N2CCN(C(=O)c3ccc4c(c3)NC(=O)C(CSCc3cccc(F)c3)N4)CC2)c1C (configuration not stated)	·	·	·	·	·	89µM*
O=C(CN1CCN(c2ccc(O)cc2)CC1)Nc1cc([N+](=O)[O-])ccc1Cl	-9%	-19%	-1	11µM*	14µM*	?
CCCCc1cc(=O)oc2cc(OCC(=O)Nc3cccnc3)c(Cl)cc12	·	·	·	·	·	-22%
CSc1ccccc1-n1nnnc1SCc1ccccc1	-25%[46.1 µM]	0%	-13	7.1µM*	-2%	?
Cc1ccc(C2=NN(CC(=O)NCCC(C)C)C(=O)CC2)cc1	·	·	-1	·	·	7%
COC(=O)c1ccc(C(NC(=O)OCc2ccccc2)/C(=C/[C@@H](C)C(=O)NCc2cc(C)n(C)n2)c2cccnc2)cc1 (some centres not stated)	·	7%	-4	10%	14%	19%
